35 compounds from PubChem BioAssay can be followed below.

In the assay the test system is Sam68 (KHDRBS1). Briefly: compounds binding KHDRBS1 protein – biochemical, small-molecule microarray, 635 nm fluorescence, primary screen (AID 1125).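 Further: score merges 667 nm channel intensity with signal to noise over triplicate slides.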 To be noted: higher = more signal.
In turn, `Cc1ccccc1C(O)C1C=CC2C(=O)N(C)C(=O)C2N1N(c1ccccc1)c1ccccc1` (stereo not given) returned a composite z-score of -1.29.

In the case of `COc1ccc([Si](C)(C)[C@@H]2[C@@H](CC(=O)N(CCO)Cc3ccccc3)O[C@]3(C(=O)N(Cc4cccc(N5C(=O)c6cccc7cccc5c67)c4)c4ccccc43)[C@H]2C)cc1`, the composite z-score was found to be 0.0019.

In turn, `C=C[C@@H](COC(C)=O)N(C(=O)OC(C)(C)C)S(=O)(=O)c1ccc(Br)cc1` displayed a composite z-score of 0.827.

In the case of `C=C(COC)/C(=C/C[C@H](OC(C)=O)c1ccc(OCCO)cc1)c1cc(C(=O)OC)ccc1OC`, the composite z-score is 1.07.

Consider `Cc1ccc(S[C@]2(C(=O)NCC(F)(F)F)CC(=O)N(Cc3ccccc3C(F)(F)F)[C@@H]2c2ccc(CO)cc2I)cc1`, for which the composite z-score is -0.486.

With `COC(=O)[C@@]1(Cc2ccc(F)cc2)[C@H]2c3cc(C(=O)N4CCCC4)n(CCc4ccc(O)c(O)c4)c3C[C@H]2CN1C(=O)c1ccccc1`, the composite z-score is -1.03.

Take `COCCOC(=O)N1C(=O)[C@@]2(c3cc(C#CCC(C(=O)OC)C(=O)OC)ccc31)[C@H](C(=O)N1CCc3cc(OC)c(OC)cc3C1)[C@H]1C(=O)O[C@H](c3ccccc3)[C@H](c3ccccc3)N1[C@@H]2c1ccc(OCCO)cc1`: the composite z-score was determined as 1.29.

The compound `COc1ccc(CCN2C(=O)[C@@]3(Cc4ccccc42)c2ccccc2C(=O)N(Cc2ccccc2OC)[C@H]3c2ccc(CO)cc2)cc1` registered a composite z-score of -0.232.

Regarding `CN(C)CCCNC(=O)[C@@]1(c2ccc([N+](=O)[O-])cc2)CC(=O)N(CC23CC4CC(CC(C4)C2)C3)[C@@H]1c1ccc(CO)cc1I`, the composite z-score came out at 1.28.

Compound `CCCC[C@@H]1C[C@H]1[C@@H](NC(=O)c1cccs1)c1ccc(C(F)(F)F)cc1` came in with a composite z-score of -0.154.

`COC(=O)C1=CC(CCCO)=CC(C2CC2)N(C)C=C1C(=O)OC` (stereo not given) yielded a composite z-score of 0.0065.

`CC(=O)c1ccc(C(O)C2C=CC3C(=O)N(c4ccccc4)C(=O)C3N2Nc2ccc(C#N)cc2)cc1` (stereo not given) registered a composite z-score of 1.1.

In the case of `COCCOC(=O)N1C(=O)[C@@]2(c3cc(C#CC4=CCCCC4)ccc31)[C@H](c1ccc(OCCO)cc1)N1[C@H](c3ccccc3)[C@H](c3ccccc3)OC(=O)[C@H]1[C@@H]2C(=O)NC[C@H](O)c1ccccc1`, the composite z-score was found to be 1.31.

As to `CCCC[C@@H]1C[C@H]1[C@@H](NC(=O)Cc1ccccc1)c1ccc(-c2ccccc2)cc1`, the composite z-score worked out at 0.214.

Compound `CCCCN1CC=CC23O[C@@H]4/C=C\CCC(C)OC(=O)C4[C@H]2C(=O)N(C(CO)C(C)C)[C@@H]3C1=O` (stereo not given in full) had a composite z-score of -0.468.

For `CO[C@H]1O[C@H](CO)[C@@H](OC(=O)Nc2ccccc2-c2ccccc2)[C@H](OC(=O)Nc2ccc3c(c2)OCO3)[C@H]1OC(=O)Nc1ccc2c(c1)OCO2`, the composite z-score turned out to be 1.31.

`C=CCN1C(=O)[C@@]2(O[C@@H](CCn3cc([C@H](O)c4ccccc4)nn3)[C@H]([Si](C)(C)c3ccc(OC)cc3)[C@H]2C)c2cc(N3CCC3=O)ccc21` had a composite z-score of 0.636.

In turn, `C=CCN1C(=O)[C@@]2(CCS(=O)(=O)c3ccccc3)N=C(c3ccc(OCCCO)cc3)O[C@H]2c2ccccc21` had a composite z-score of 0.988.

For the compound `COC(=O)CCCCCCC(=O)Nc1ccc(NC(=O)CCCC[P+](c2ccccc2)(c2ccccc2)c2ccccc2)cc1`, the composite z-score stood at 0.559.

For the compound `CC(CO)N1C(=O)[C@@H]2[C@H]3C(=O)OCC=C[C@H]3OC23C=CCN(C(C)(C)C)C(=O)[C@@H]13` (stereo not given in full), the composite z-score was -1.05.

Consider `[N-]=[N+]=Nc1ccccc1[C@@H]1OC(c2ccc(OCCCO)cc2)=N[C@]1(Cc1ccccc1)C(=O)NCC(O)CO` (stereo not given in full), for which the composite z-score worked out at 0.897.

Take `CC1CC/C=C\[C@H]2OC34C=CCN(c5ccc(Cl)cc5)C(=O)[C@H]3N(CCCCCO)C(=O)[C@]4(C)C2C(=O)O1` (stereo not given in full): the composite z-score is -0.682.

In turn, `C=CCC(OC(C)=O)[C@@H]1[C@@H](N(Cc2cccc3ccccc23)C(=O)c2cccc3ccccc23)c2cc(OCCCO)ccc2N1C(=O)c1ccc(-c2ccccc2)cc1` (stereo not given in full) showed a composite z-score of -0.159.

On to `CN1C(=O)C2C=CC(C(O)c3ccccn3)N(N(c3ccccc3)c3ccccc3)C2C1=O` (stereo not given), for which the composite z-score is -0.349.

`CC(C)(C)N1CC=CC23O[C@@H]4C=CCCOC(=O)C4[C@H]2C(=O)N(CCO)[C@@H]3C1=O` (stereo not given in full): the composite z-score was -0.889.

As to `Cc1ccc(S[C@]2(C(=O)NCCCN(C)C)CC(=O)N(C3CCCCC3)[C@@H]2c2ccc(CO)cc2)cc1`, the composite z-score is -1.01.

For the compound `CCOc1cc(C(O)C2C=CC3C(=O)N(c4ccccc4)C(=O)C3N2Nc2ccc(C#N)cc2)ccc1O` (stereo not given), the composite z-score was -0.0645.

Regarding `COCCOC(=O)N1C(=O)[C@@]2(c3cc(C#Cc4ccc(OC)cc4)ccc31)[C@H](C(=O)Nc1nc3ccccc3s1)[C@H]1C(=O)O[C@H](c3ccccc3)[C@H](c3ccccc3)N1[C@@H]2c1ccc(OCCO)cc1`, the composite z-score came out at 1.31.

`O=C1O[C@H](c2ccccc2)[C@H](c2ccccc2)N2[C@H]1[C@@H](C(=O)NC[C@H](O)c1ccccc1)[C@]1(C(=O)Nc3ccc(C#CCCO)cc31)[C@H]2c1ccc(OCCO)cc1` registered a composite z-score of 1.29.

The compound `CCC(CC)C(O)C1C=CC2C(=O)N(c3ccccc3)C(=O)C2N1Nc1ccc(C(C)C)cc1` (stereo not given) gave a composite z-score of 1.3.

As to `C=CCC(OC(C)=O)[C@@H]1[C@@H](N(Cc2cccc3ccccc23)C(=O)Cc2ccc(OC)cc2)c2cc(OCCCO)ccc2N1C(=O)c1ccc2ccccc2n1` (stereo not given in full), the composite z-score was 0.404.

Compound `C=C(C)c1cc2c(c(CCCCCC)n1)[Si](C(C)C)(C(C)C)OC2` came in with a composite z-score of -0.631.

As to `COCCOC(=O)N1C(=O)[C@@]2(c3cc(C#CC4=CCCCC4)ccc31)[C@H](c1ccccc1OCCO)N1[C@H](c3ccccc3)[C@H](c3ccccc3)OC(=O)[C@H]1[C@@H]2C(=O)Nc1nc2ccccc2s1`, the composite z-score was found to be 1.32.

`O=C1NC(=O)C2C1C=CC(C(O)c1cccc3ccccc13)N2Nc1ccc(Cl)cc1Cl` (stereo not given) came in with a composite z-score of 0.762.

In turn, `CN(C)C(=O)[C@@]1(Cc2ccccc2CN=[N+]=[N-])N=C(c2ccc(OCCCO)cc2)O[C@H]1c1ccccc1CN=[N+]=[N-]` displayed a composite z-score of 0.873.
